Compounds with a hit are over-represented: about 21% of the library has one in this group of screens.
CHX counter – Cycloheximide Counterscreen for Small Molecule Inhibitors of Shiga Toxin; AID 2314, 2010; actives 12% (n = 300,000); cell reporter, cycloheximide protein synthesis inhibition counterscreen; max response, %; in the data active means max response mostly above about 13%, no sharp cut-off; inactive means mostly below about 14%; further: read at 38.3 µM for the half of the compounds with a filed dose
HCV inhibitor – qHTS Assay for Inhibitors of Hepatitis C Virus (HCV); Huh7.5.1 HCVcc-Cre infection, luciferase reporter, 44 h; AID 651820, 2012; actives 3.4% (n = 340,000); Potency, µM (top dose mostly 41.8 µM), most hits filed as inhibitors
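Compounds are dispensed onto cells plated 4 h earlier at 1,000 per well, with HCVcc-Cre virus (about 0.5 moi) added next. Following 44 h of culture, luminescent signal is measured for 15 sec after 15 min with substrate at room temperature.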
Shiga inhibitor – A qHTS for Small Molecule Inhibitors of Shiga Toxin | Vero cells, Shiga toxin protein synthesis inhibition reporter | inhibition, % at 38.7 µM | actives 9.2% (n = 290,000); in the data active means inhibition mostly above about 28%, no sharp cut-off; inactive means mostly below about 43%
Pf growth 96h – Primary qHTS for delayed death inhibitors of the malarial parasite plastid, 96 hour incubation. P. falciparum luciferase reporter growth, 96 h. Potency, µM (highest dose often 28.7 µM), hits mostly inhibitors. actives 6.9% (n = 320,000). AID 504834, 2011
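P. falciparum expressing integrated firefly luciferase grown in erythrocytes (2% hematocrit, 0.05% parasitemia final) with compounds for 96 hours at 37 C, 5% CO2. Growth inhibition read as loss of luminescence after adding luciferase detection reagent.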
Pf growth 48h – Primary qHTS for delayed death inhibitors of the malarial parasite plastid, 48 hour incubation | P. falciparum luciferase growth in erythrocytes, 48 h | Potency, µM (highest dose often 28.7 µM), usual class: inhibitors | actives 5.9% (n = 310,000) | AID 504832, 2011
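In quantitative HTS format, infected erythrocytes bearing luciferase-reporter parasites were treated for a single generation at 37 C. Luminescence after adding detection reagent served as the growth measure.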
AMA1-RON2 inh – qHTS for Inhibitors of AMA1-RON; Towards Development of Antimalarial Drug Lead: Primary Screen. Plasmodium falciparum AMA1 (3D7) - RON2 peptide interaction. AlphaScreen AMA1-biotinylated RON2 peptide binding. actives 0.2% (n = 360,000). Potency, µM (highest dose often 58.2 µM), usual class: inhibitors; further: nearly all actives have a fitted effect of over 45% in size
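AMA1 (3D7) with his tag at 25 nM final met compounds first, then biotinylated RON2 peptide at 25 nM; detection used donor plus acceptor beads, 10 µg/mL apiece, read by AlphaScreen after 30 min at room temperature.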
Hits are given with their value; – = inactive; ? = inconclusive; · = no result shown; + = active, no number; [ ] = remark or other dose. Unless noted, the call rests on the fitted dose curve; in most records, active means well fitted curve in the direction sought with a large enough effect; inconclusive means small, poorly fitted or top-dose-only effect, or another doubt; inactive means no such curve, though single readings can be large; an effect the other way counts as inactive or inconclusive.

SMILES	CHX counter	HCV inhibitor	Shiga inhibitor	Pf growth 96h	Pf growth 48h	AMA1-RON2 inh
CCCCCCn1c(COc2ccccc2F)nnc1SCC(=O)c1c(N)n(C)c(=O)n(C)c1=O	–	–	–	?	?	·
COc1ccccc1C(=O)NCCC(=O)NCC1COc2ccccc2O1 (centres undefined)	·	–	·	?	–	–
CCCNC(=O)C(CC)NC(=O)c1cccc([N+](=O)[O-])c1 (centres undefined)	·	–	·	–	?	–
COC(=O)C(O)(c1ccc(N(C)C(=O)c2ccc(Cl)c(Cl)c2)cc1)C(F)(F)F (centres undefined)	–	–	–	–	–	–
CC(C)C(NC(=O)C(NC(=O)C1OC2OC(C)(C)OC2C2OC(C)(C)OC12)C(C)C)C(=O)O (centres undefined)	15.0	–	31.1	–	–	–
CN(C)c1cc(Cl)c2nonc2c1N	–	–	–	?	?	–
CCOC(=O)[C@]12Cc3cc(N(C)C)ccc3[C@H]1N(Cc1ccccc1)C(=O)c1ccccc12	·	11.2µM	·	·	·	?
COC(=O)[C@H](CCSC)NC(=O)Cn1cnc2c(NCc3ccccc3)ncnc21	·	–	·	·	·	–
CCCCCc1ccc(C(=O)CCC(=O)OCC(=O)N(CC)c2c(N)n(Cc3ccccc3)c(=O)[nH]c2=O)cc1	·	–	·	–	–	–
Clc1ccc(CN=C(Nc2ccccc2)NC2CCCCC2)cc1	–	?	–	9.3µM	9.3µM	–
NC(=O)CCC1NC(=O)C(Cc2ccccc2)NC(=O)C(Cc2ccc(O)cc2)NC(=O)CCSSCC(C(=O)N2CCCC2C(=O)NC(CCCN=C(N)N)C(=O)NCC(N)=O)NC(=O)C(CC(N)=O)NC1=O (centres undefined)	·	·	·	–	–	·
O=C(NN1CCCCC1)c1ccc(COc2ccc(Cl)cc2)cc1	–	–	–	?	–	–
COc1ccc(C(C(=O)NC(C)(C)C)N(CCc2ccccc2)C(=O)CCC(=O)Nc2cc(C)on2)cc1 (centres undefined)	22.2	–	30.7	–	11.7µM	–
COc1ccc(/C=C/c2nc3ccccc3c(=O)o2)cc1	–	–	–	–	–	–
CCC(C)(C)NC(=O)C(c1ccc(OC)cc1)N(Cc1cccs1)C(=O)CCC(=O)Nc1cc(C)on1 (centres undefined)	–	?	–	–	10.4µM	–
COc1ccc(CSc2nc3ccccc3c(=O)[nH]2)cc1F	–	–	–	?	–	–
Cc1ccc(C(=O)N(C)c2ccc(OCC(=O)N3c4ccc(C)cc4C4CN(C)CCC43)cc2)cc1 (centres undefined)	37	–	–	?	?	–
CCCCOC(=O)c1ccc(NC(=O)C(=O)NCc2ccccn2)cc1	–	–	–	–	–	–
Cc1ccc(CNC(=O)CC(C)S(=O)(=O)c2ccc3c(c2)NC(=O)C(C)S3)cc1 (centres undefined)	–	?	–	?	?	–
CCCc1c(C(=O)N/N=C/c2cccc(OCc3ccc(F)cc3)c2)nnn1-c1nonc1N	–	–	–	–	–	–
CCc1ccc(NC(=O)CSc2ccccn2)cc1	40.3	–	–	–	–	–
CN(C)c1ccc(C(=O)Nc2ccc(CN3CCS(=O)(=O)CC3)cc2)cc1	36	–	–	–	–	–
Nc1nc(SCC(=O)NCCCN2CCOCC2)nc2sc3c(c12)CCC3	–	–	–	–	–	–
CSc1ncccc1C(=O)OCC(=O)c1cccc(Br)c1	–	?	–	–	–	–
C=CCSc1nc(N)c2c(C)c(C)sc2n1	11	–	–	–	–	–
SMILES	CHX counter	HCV inhibitor	Shiga inhibitor	Pf growth 96h	Pf growth 48h	AMA1-RON2 inh
C=CC[C@H]1CC(C)=C[C@H](CC=C)N1C(=O)c1cc(COc2ccccc2SC)on1	–	13µM	–	?	–	–
Cc1ccc(-n2cc(CN3CCNC(=O)CC3)c(-c3ccc(F)cc3)n2)cc1	–	–	–	?	?	–
Cc1ccc(S(=O)(=O)N(C)C)cc1NC(=O)Cn1c(CN2CCOCC2)nc2ccccc2c1=O	–	–	–	–	15µM	–
O=C(CCSc1ccccn1)Nc1ccc(Br)cc1	49.1	–	101.4	–	–	–
CCCc1cc(C(=O)Nc2sc3c(c2C(=O)OCC)CCCC3)no1	–	–	–	–	–	–
O=C(NC1CCCCCC1)c1cccc(COCC(F)(F)F)c1	22	?	+	–	–	–

Assay outcomes from PubChem.
